In the library only some 5.5% were active in any assay of this set; here they are far more common.
ELG1 repair inh = inhibitors of ELG1-dependent DNA repair in HEK293T cells; HEK293T ELG1-luciferase reporter, luminescence, 16 h; DNA damage induced by 5-fluorouridine; 2.3% of 330,000 active; AID 504467; Potency, µM (top dose mostly 46.1 µM), usual class: inhibitors; also: nearly all actives have a fitted effect of over 55% in size
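In this reporter screen, reduction of luminescence relative to DMSO vehicle indicated activity. Compounds and 5-fluorouridine were added together to 2,000 cells per well, incubated for 16 hr at 37 °C, then developed with ONE-Glo.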
FBPA coupling cs = coupling enzyme interference in Giardia aldolase counter-screen. coupling enzyme system counterscreen, AmpLite Red fluorescence. activity change, negative = inhibition, % at 58.2 µM, hits read low. 0.67% of 290,000 active; in the data active = activity change below about -30%
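Activity here indicates interference with the coupling reaction, not aldolase inhibition. Compounds at 57.5 uM final met coupling enzymes for 10 min at RT; substrate and AmpLite Red detection followed, with a 525/598 nm fluorescence read after 20 min.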
Sfp PPTase inh = blocks B. subtilis Sfp PPTase activity; 3.5% of 310,000 active; AID 1490; Potency, µM, most hits filed as inhibitors; Biochemical Sfp PPTase activity, qHTS; Q9F4F7;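 also: the enzyme is Sfp with the accession as filed and its product quenches rhodamine fluorescence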
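After 15 min at room temperature with compound, 15 nM Sfp received 5 uM rhodamine-CoA plus 12.5 uM BHQ-2-ybbR (50 mM Hepes pH 7.6, 10 mM MgCl2). Rate came from the fluorescence difference over 30 min, ex 525/em 598 nm.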
Giardia kill = Giardia lamblia killing; Giardia lamblia trophozoite viability; activity change, % at 7.66 µM, hits read low; 0.15% of 340,000 active; in the data active = activity change below about -80%; inconclusive = between about -30% and that limit;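 also: parasites exposed to compound for two days anaerobically before the ATP read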
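Trophozoites 100 cells/well + cpd; 48 hrs, 37 deg C, anaerobic. ATPLite 1-Step added, 15-30 min RT, luminescence read (ATP-based viability).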
A number is an active result; - = inactive; ? = inconclusive; . = no result shown; ! = repeats disagree. Unless noted, calls follow the shape of the dose curve; as a rule, active = well fitted curve in the direction sought with a large enough effect; inconclusive = small, poorly fitted or top-dose-only effect, or another doubt; inactive = no such curve, though single readings can be large; an effect the other way counts as inactive or inconclusive.

SMILES	ELG1 repair inh	FBPA coupling cs	Sfp PPTase inh	Giardia kill
O=C(Nc1ccc(Cc2ccncc2)cc1)C1CCC(N2C(=O)C3C4C=CC(C4)C3C2=O)CC1 (stereo not given)	6.51µM	-	-	-
CN(c1cccc(NC(=O)CN(c2cccc(Cl)c2)S(=O)(=O)c2ccccc2)c1)S(C)(=O)=O	26µM	-	-	-
C/C=C/c1ccc(OCCCNC2CCCC2)c(OC)c1	-	-	?	-
O=C(COC(=O)c1ccc([N+](=O)[O-])o1)NC1CCCC1	-	.	.	-
CC[C@]12C(=O)N(C)C[C@H]([C@@H]3C(=O)N(C)C(=O)[C@@H]31)N2C(=O)c1ccc(C)cc1	.	.	.	-
FC(F)(F)c1cccc(NC(=S)Nc2cccc(NC(=S)Nc3cccc(C(F)(F)F)c3)n2)c1	?	-	20µM	-
CN(C)S(=O)(=O)N1CCc2ccc(NC(=O)c3ccc(C(F)(F)F)cc3)cc2C1	9.2µM	-	-	-
CCN1CCc2c(sc(NC(=O)c3ccc(S(=O)(=O)N(CC)c4ccccc4)cc3)c2C(N)=O)C1	-	.	-	-
CC(C)(C)OC(=O)NCc1ccc(CNC(=O)c2[nH]cnc2C(=O)NC2CCN(C(=O)OC(C)(C)C)CC2)cc1	?	.	.	-
O=C(c1cccs1)N(Cc1ccccn1)Cc1ccco1	-	-	79µM	-
Cc1ccc(S(=O)(=O)Nc2nc(C)c(NC(=O)OCCCl)s2)cc1	-	-	50µM	-
O=C(NC(=S)Nc1cccc2ncccc12)c1ccccc1	-	-	20µM	-
Cc1c(C(=O)c2ccc(Cl)c([N+](=O)[O-])c2)c2ccccn2c1CCC#N	-	-	-	-
CC(C)n1c(=S)[nH]c2ccccc2c1=O	-	-	-	-
COC(=O)C/C=C\[C@@H](C)[C@@H](/C=N\O[C@@H](C)CN1CCCc2nc(C)c(C)cc21)NS(=O)(=O)c1ccc(C)cc1	.	-	-	.
CCc1cc(CNC(=O)c2ccc3nc(Cc4ccc(OC)c(OC)c4)oc3c2)on1	?	.	-	-
COc1ccc(NC(=O)c2cncc(Br)c2)cc1S(=O)(=O)N1CCCCC1	14.6µM	-	-	-
CC(C)CN(C(=O)CN1CCN(c2ccc(O)cc2)CC1)c1c(N)n(CC(C)C)c(=O)[nH]c1=O	-	-32.0	25.1µM	-
Cc1[nH]nc2ncc(C(=O)c3cc(F)ccc3O)cc12	18µM	-	-	-
CCN(c1ccccc1)S(=O)(=O)c1ccc(C(=O)NCC(=O)Nc2ccc(F)c(F)c2F)cc1	?	.	.	-
COc1ccc2c(c1OC)C(=O)N1C2SC(C)(C)[C@H]1C(=O)NC1CC1 (stereo not given in full)	-	-	-	-
O=C(NC(=S)N1CCN(C/C=C/c2ccccc2)CC1)c1ccc(F)cc1	10µM	-	-	-
C#CCOCCOCCOCCNc1nc(N2CCOCC2)nc(N2CCN(C(=O)[C@H](Cc3cc4ccccc4[nH]3)n3cc([C@@H](N)C(C)CC)nn3)CC2)n1 (stereo not given in full)	-	-	-	-
O=C(Cc1ccc([N+](=O)[O-])cc1)Nc1ccc2c(c1)CCC2	-	-	-	-
COc1cc2c(cc1OC)CN(C(=O)Nc1ccccc1Cl)CC2	-	-	-	-
SMILES	ELG1 repair inh	FBPA coupling cs	Sfp PPTase inh	Giardia kill
[O-]/C(=C(\C(=S)NCc1ccc2c(c1)OCO2)[n+]1ccccc1)c1ccc(Cl)s1	-	-	40µM	-
Cc1c(Cl)cccc1NC(=S)N(Cc1ccco1)C(C)c1ccccn1 (stereo not given)	-	-	-	-
COc1ccc(/C=C/C(=O)OCC(=O)NC2CCCC2)cc1OC	-	.	.	-
COC(=O)c1cc2oc(C)cc2n1CC(=O)N1CCCc2ccccc21	-	-	56µM	-
Cc1cccc(N=C2NN=C(c3ccc4c(c3)OCCO4)CS2)c1	?	-	-	-
COc1ccc(NS(=O)(=O)c2ccc(N3CCOCC3)c(NC(=O)c3ccc(F)cc3)c2)cc1	?	-	-	-
Cc1sc2nc(CSc3n[nH]c(N)n3)[nH]c(=O)c2c1C	-	-	79µM	-
C/C(Cn1cnc([N+](=O)[O-])n1)=N\NC(=O)c1ccncc1	-	-	-	-
CC(=O)[C@H]1CC[C@@H]2[C@H]3CC=C4C[C@@H](O)CC[C@]4(C)[C@H]3CC[C@]12C	.	-	-	.
Cc1ccc(NC(=O)c2cc(=O)c3ccccc3o2)cc1S(=O)(=O)N1CCOCC1	23µM	-	-	-
CC(C)(C)OC(=O)N(c1cccc2cccnc12)S(=O)(=O)c1ccccc1Br	.	.	.	-
COc1ccc(CCNC(=O)c2cc(=O)c3cc(C)ccc3o2)cc1OC	?	-	-	-
CCOC(=O)N1CCc2c(sc(NC(C)=O)c2C(N)=O)C1	.	.	.	-
Nc1ccc2cn[nH]c2c1	-	-32	-	-
Cc1ccc(S(=O)(=O)NC(=O)COc2ccc([N+](=O)[O-])cc2)cc1	-	-	-	-
O=C(c1cc(-c2ccccc2Cl)nc2ccccc12)N1CCN(c2ccccc2O)CC1	13µM	.	.	-
CCOC(=O)c1c(NC(=O)COC(=O)c2ccncc2)sc(C)c1C	?	-	79µM	-
CCOC(=O)c1c(NC(=O)CN2CCCc3ccccc32)sc(C)c1C	?	-	-	-
Cc1cc(C)cc(NC(=O)CSc2ccc(-c3ccccn3)nn2)c1	-	.	-	-
Cc1cccc(NNC(N)=S)c1C	-	-	39.8µM	-
COc1ccc(OC)c(/C=C2\SC(=S)N(C(C(=O)O)c3ccccc3)C2=O)c1 (stereo not given)	-	-	56µM	-
CCn1cc(C(=O)NCc2ccccn2)c(=O)c2cc(S(=O)(=O)N3CCCCC3)ccc21	?	-	-	.
COc1ccc(C(=O)/C=C/C(=O)N(CC(=O)NC2CCCCC2)Cc2ccc(F)cc2)c(O)c1	?	-	8.9µM	-
O=C(c1cn[nH]c1)c1cc(F)ccc1O	21µM	-	-	-
COc1cc([N+](=O)[O-])cc(/C=N/NC(=O)c2cncc(Br)c2)c1O	23µM	-	-	-
COc1ccc(NC2=C(NCCO)C(=O)c3ccccc3C2=O)cc1	?	-43.2	-	-
O=C(COc1cc2oc(=O)cc(-c3ccccc3)c2cc1Cl)NC(Cc1c[nH]c2ccc(O)cc12)C(=O)O (stereo not given)	-	-	-	-
Cc1cc(C)n(-c2nc(NCCN(C)C)c3c4c(sc3n2)COC(C)(C)C4)n1	?	-	-	-
